Inconclusive results are not listed. Calls of active or inactive are those of the source. Calls come from the whole dose curve; as a rule, active = well fitted inhibition curve with a large enough effect; inconclusive = small, poorly fitted or top-dose-only effect; inactive = no such curve, though single readings can be large or run the other way.
Each compound was assayed against Coelenterazine h 2-monooxygenase (Renilla reniformis) (UniProt P27652) (assay: qHTS Assay for Inhibitors of Sea Pansy Luciferase from the GSK Published Protein Kinase Inhibitor Set). Conditions: purified Renilla luciferase, luminescence; series mostly up to 57.5 µM.
In short: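 qHTS (roughly 60 uM down to 300 pM) against 1 nM Renilla luciferase, substrate coelenterazine h 5 uM, Tris acetate pH 7.5 buffer with NaCl, Tween-20 and BSA. Luminescence measured after an average 2 min incubation.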
Potency is the fitted concentration of half-maximal effect.

Coelenterazine h 2-monooxygenase (Renilla reniformis), sequence (P27652 whole entry, looked up): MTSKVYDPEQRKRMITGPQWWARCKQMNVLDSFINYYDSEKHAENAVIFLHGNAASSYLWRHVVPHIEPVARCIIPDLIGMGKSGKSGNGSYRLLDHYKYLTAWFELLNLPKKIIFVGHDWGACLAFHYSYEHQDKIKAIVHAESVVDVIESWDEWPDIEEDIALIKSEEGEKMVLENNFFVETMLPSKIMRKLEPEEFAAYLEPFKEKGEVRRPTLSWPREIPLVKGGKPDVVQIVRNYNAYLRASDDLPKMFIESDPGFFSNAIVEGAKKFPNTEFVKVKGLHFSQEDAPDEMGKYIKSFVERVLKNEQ

Potency, inactive:
NC(=O)c1ccc(-c2nc(-c3ccc4c(c3)OCO4)c(-c3ccccn3)[nH]2)cc1
COC(=O)Nc1nc2ccc(Oc3ccc(NC(=O)Nc4cccc(Cl)c4)cc3)cc2[nH]1
COc1ccc(-c2cc3c(N)ncnc3o2)cc1
NS(=O)(=O)c1cccc(N=Cc2c(O)[nH]c3ccccc23)c1
NS(=O)(=O)c1cccc(Nc2cc(-c3ccc(F)cc3)[nH]n2)c1
CCn1c(-c2nonc2N)nc2cncc(C(=O)N3CCC(N)C3)c21 (centres undefined)
COc1ccc2cc(-c3c(-c4ccncc4)nc(-c4ccc(S(C)(=O)=O)cc4C)n3C)ccc2c1
CN1CCC(C(=O)Nc2n[nH]c3nnc(-c4ccccc4)cc23)CC1
CC(=O)NCc1cccc(C#Cc2cncnc2Nc2ccc(OCc3cccc(F)c3)c(Cl)c2)c1
COc1ccccc1Oc1nccc(-c2c(-c3ccc(F)cc3)ncn2C2CCNCC2)n1
O=C1NC(=O)C(c2ccccc2Cl)=C1Nc1cccc(O)c1
NC(=O)c1ccc(Oc2nccc(-c3c(-c4ccc(F)cc4)ncn3C3CCNCC3)n2)cc1
NC(=O)c1ccc2c(-c3ccnc(NCCCO)n3)c(-c3ccc(F)cc3)nn2c1
NCc1ccc(-c2nc(-c3ccc(Cl)c(O)c3)c(-c3ccncc3)[nH]2)cc1
NC(=O)c1sc(-n2cnc3ccc(C(F)(F)F)cc32)cc1OCc1ccccc1Br
COc1cc(C)c(NC(=O)CN(C)C)cc1Nc1nc(Nc2cccc(F)c2C(N)=O)c2cc[nH]c2n1
NC(=O)c1cc(-c2ccncc2)cc(-c2ccccc2)c1N
Cc1cccc(Nc2ncc(-c3ccccc3)o2)c1
Cc1nc(-c2ccccc2)n2nc(NCCCN3CCOCC3)ncc12
Cc1cccc(-c2[nH]ncc2-c2ccc3ncccc3n2)n1
O=C(O)c1ccc(Oc2nccc(-c3c(-c4ccc(F)cc4)ncn3C3CCNCC3)n2)cc1
COC(=O)Nc1nc2ccc(Oc3ccc(NC(=O)Nc4ccccc4)cc3)cc2[nH]1
CCc1cccc(NC(=O)Nc2ccc(Oc3ccc4nc(NC(=O)OC)[nH]c4c3)cc2)c1
CCn1c(-c2nonc2N)nc2ccccc21
Cc1cccc(Oc2nccc(-c3c(-c4ccc(F)cc4)ncn3C3CCNCC3)n2)c1C
NC(=O)c1cccc(Nc2nccc(Nc3cccc4[nH]ncc34)n2)c1
Cc1cc(O)cc(C)c1C=Cc1cncc(C(=O)N(C)C)c1
CN1CCC(n2cnc(-c3ccc(F)cc3)c2-c2ccnc(Nc3ccccc3)n2)CC1
c1cnn2ncc(-c3ccnc(Nc4ccc5c(c4)OCCO5)n3)c2c1
O=S1CCN(Cc2ccc(-c3ccc4ncnc(Nc5ccc(OCc6ccccc6)c(F)c5)c4c3)o2)CC1
CN(C)CCOc1ccc(-c2cc(-c3ccc4c(c3)CCC4=NO)c(-c3ccncc3)o2)cc1
NS(=O)(=O)c1ccc(N=Nc2c(O)[nH]c3ccc(-c4cnco4)cc23)cc1
COc1cc(N2CCN(C(C)C)CC2)ccc1Nc1nc(Nc2ccc(F)cc2C(=O)NCC(O)CO)c2cc[nH]c2n1 (centres undefined)
c1ccc(-c2nc3n(c2-c2ccc4c(c2)OCO4)CCC3)nc1
COc1ccc(-c2ccncc2)cc1C(N)=O
CN(C)CCCn1c(-c2nonc2N)nc2cnccc21
CC(=O)Nc1cccc(C#Cc2cncnc2Nc2ccc(OCc3cccc(F)c3)c(Cl)c2)n1
CS(=O)(=O)CCNCc1ccc(-c2ccc3ncnc(Nc4ccc(OCc5ccccc5)cc4)c3c2)o1

Potency, active:
COc1ccccc1-c1cc(C=C2C(=O)Nc3ncc(Br)cc32)cc(Br)c1O 8.19 µM

Reference: PubChem BioAssay AID652015 (National Center for Advancing Translational Sciences (NCATS), 2013)
